The source of these data is PubChem BioAssay AID1745850 (National Center for Advancing Translational Sciences (NCATS), 2022).

Structures are written as SMILES. About 260 (12%) of roughly 2,100 compounds were called active. Not shown: some 58% with an inconclusive outcome. Calls come from the whole dose curve; as a rule, active = well fitted cell-killing curve with a large enough effect; inconclusive = small, poorly fitted or top-dose-only effect, or effect the other way; inactive = flat fitted curve, though single readings scatter. The list shows a part of the results. Entries that show only a call come without a potency.
Potency is the fitted concentration of half-maximal effect.

The test can be described thus: Viability Counterscreen for Confirmatory qHTS for Inhibitors of ATXN expression. Note: nearly all actives have a fitted effect of over 50% in size. The conditions noted are these: HEK-293 ATXN2-luc cells viability, CellTiter-Fluor, 24 h. In short, it runs like this: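 Cells with an ATXN2-luciferase reporter were dosed in a dilution series for 24 h at 37 degrees C. Viability was read first with Gly-Phe-AFC at 25 uM final (fluorescence, ex 405/em 540), then SteadyGlo luminescence. Medium-only wells defined 100% inhibition.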
A general note: A counterscreen serves to expose hits that act by an unwanted route or on another target.
Take `C=CCN1C=CC(=O)[C@@H](OC(=O)Nc2ccc(Br)cc2)[C@H]1c1ccccc1Br`: the Potency result was “inactive”.
Next, `O=C(NC(Nc1nc2ccc([N+](=O)[O-])cc2s1)(C(F)(F)F)C(F)(F)F)c1ccccc1`: 2.24 µM (active).
For `CCOC(=O)C(NS(=O)(=O)c1ccc(C)cc1)(C(F)(F)F)P(=O)(OCC(C)C)OCC(C)C` (configuration not stated) the value was “inactive”; for `CCc1ccc(N(CC)C(=O)c2ccc3c(Cl)c4c(nc3c2)CCC4)cc1`, “inactive”; for `Cc1cc(C)c(S(=O)(=O)/N=C2\C=C(Nc3ccc(C(=O)O)cc3)C(=O)c3ccccc32)c(C)c1`, 3.16 µM (active).
Turning to `CCN(CC)c1ccc(/C=C/c2cccc[n+]2C)c(OC)c1`, the Potency was 12.6 µM (active).
As for `CCC1=C(CC2NCCc3ccccc32)CC2c3cc(OC)c(OC)cc3CCN2C1` (configuration not stated), the Potency was 10 µM (active).
On to `CCc1nc2ccccc2c(C(=O)OCC(=O)Nc2cccc(S(=O)(=O)NC3=NCCCCC3)c2)c1C`, for which the Potency is 25.1 µM (active).
For `COc1cc(N)ccc1Nc1c2ccccc2nc2ccccc12` the value was 31.6 µM (active); for `CC(=O)c1sc(C(C)(C)C)cc1NC(=O)/C=C/C(=O)O`, “inactive”; for `O=C(Nc1nc(-c2ccc(S(=O)(=O)N3CCOCC3)cc2)cs1)c1ccccc1`, “inactive”.
Next, `COc1cc(OC)cc(-c2cc3nc(C)c(CCC(=O)O)c(C)n3n2)c1`: “inactive”; `Cc1onc(-c2c(F)cccc2Cl)c1C(=O)Nc1nnc(C(F)(F)F)s1`: “inactive”; `O=C(CCCN1C(=O)S/C(=C\c2ccccc2)C1=O)NNC(=O)c1ccccc1O`: “inactive”.
For `C=CCc1ccccc1OCC(O)CN1CCN(CCN2C(=O)c3cccc4cccc(c34)C2=O)CC1` (configuration not stated) the value was 31.6 µM (active); for `NC(Cc1ccc(Cl)cc1)c1csc(Nc2nccc(C(F)(F)F)n2)n1` (configuration not stated), 28.2 µM (active); for `Cc1ccc(Cc2cnc(NC(=O)/C(C#N)=C/c3ccc(-c4cccc([N+](=O)[O-])c4)o3)s2)cc1`, 22.4 µM (active).
For `COc1cccc(/C=N/Nc2ncnc3c2ncn3Cc2ccccc2)c1O`, the Potency result was “inactive”.
For `COc1ccccc1NC(=S)NC(=O)c1ccc(Cn2cc(Br)cn2)cc1` the value was “inactive”; for `Cc1cc(OCc2nc(N)nc(N)c2-c2ccc(Cl)c(Cl)c2)ccc1[N+](=O)[O-]`, “inactive”.
Consider `CCc1nnc(NC(=O)c2ccc(S(=O)(=O)N(C)c3ccccc3)cc2)o1`, for which the Potency entry was “inactive”.
For `CC(C)(C)c1ccc(C(=O)N2CCCCCC2=O)cc1` the value was “inactive”; for `COc1ccc(C2CC(c3cccc(Br)c3)=NN2c2ccc(S(N)(=O)=O)cc2)cc1` (configuration not stated), “inactive”; for `O=C1C=C(Nc2ccccc2O)c2ccccc2C1=O`, 20 µM (active).
In the case of `O=C(N/N=C/c1ccc(O)cc1O)c1ccncc1`, the Potency result was “inactive”.
`CCCC(=O)N1CCCC(c2cc(C(=O)Nc3ccccc3)no2)C1` (configuration not stated): the Potency result was “inactive”.
Turning to `OC(c1ccccc1)(c1nc(-c2ccc3ccccc3c2)cs1)C(F)(F)F` (configuration not stated), the Potency entry was “inactive”.
As for `OCC1(CCOc2ccccc2)CCN(CC2=Cc3cc(Cl)ccc3OC2)CC1`, the Potency result is “inactive”.
For `CC(C)[C@@H]1CC[C@@H](C)C[C@H]1OC(=O)C[n+]1cc(-c2ccc(Cl)cc2)n2c1CCCCC2` the value was 22.4 µM (active); for `OC(c1ccc(Cl)cc1)c1ncc(-c2cccc(C(F)(F)F)c2)[nH]1` (configuration not stated), “inactive”; for `c1nc(CCO[C@H]2CCCCO2)cc2cc3c(cc12)OCO3`, “inactive”.
For `CN(C)c1ccc(C(=O)N/N=C/c2cc(Br)cc(Br)c2O)cc1` the value was “inactive”; for `CC[n+]1c(C=C2C=C(C)OC(C)=C2)sc2ccccc21`, 11.2 µM (active); for `CSc1ncnc2c1ncn2CC(=O)C1CCC2C3CCC4=CC(=O)CCC4(C)C3CCC12C` (configuration not stated), 17.8 µM (active).
For `COc1ccc2c(c1)CCCN2S(=O)(=O)c1ccc(Cl)cc1`, the Potency result was “inactive”.
As to `O=C(NC(=S)N1CCN(c2ccc(F)cc2)CC1)c1cccs1`, the Potency result is “inactive”.
Next, `COC(=O)c1c(NC(=O)/C=C/C(=O)O)sc(C)c1-c1ccc(C(C)C)cc1`: 28.2 µM (active); `CN(CC(=O)Nc1ccc(Cl)c(C(F)(F)F)c1)C(=O)c1cccnc1Sc1ccccc1`: “inactive”.
`OCCN1CCN(C(=S)c2ccc(-c3ccccc3)cc2)CC1`: the Potency entry was “inactive”.
With `CCOC(=O)c1c(-c2ccccc2)oc2ccc(OCC(=O)NN)cc12`, the Potency result was “inactive”.
For the compound `CC1(S(=O)(=O)O)CC(=O)c2ccccc2C1=O` (configuration not stated), the Potency result was “inactive”.
For `Cc1nnc(SCC(N)=O)n1CC1CCCO1` (configuration not stated) the value was “inactive”.
Next, `COc1ccc2c(c1)C(SCC(=O)NCCc1ccc(Cl)cc1)CC(C)(C)O2` (configuration not stated): “inactive”.
Next, `N#C/C(=N\Nc1cccc([N+](=O)[O-])c1)C(=O)c1ccc(Br)cc1`: 2.51 µM (active); `CC(NC(=O)Nc1cccc([N+](=O)[O-])c1)(C(F)(F)F)C(F)(F)F`: “inactive”; `CCCCC(=O)N(C)c1c(CC)nc2c(OCc3ccc(Cl)cc3Cl)cccn12`: “inactive”.
Turning to `Cc1nn(-c2ccccc2)c(N2CCCC2)c1/C=N/NC(=O)c1cc2ccccc2cc1O`, the Potency entry was “inactive”.
Take `O=c1c2c3c(sc2ncn1/N=C/c1ccc([N+](=O)[O-])o1)CCCC3`: the Potency was 3.55 µM (active).
Next, `CCCC(=O)Nc1ccc2nc(SCC(=O)N3CCCC3)sc2c1`: “inactive”.
For `CCN1CCN(C(=S)c2ccc(-c3ccccc3)cc2)CC1` the value was “inactive”; for `c1ccc(COc2ncnc3c2ncn3CCCN2CCN(Cc3cccc4ccccc34)CC2)cc1`, 25.1 µM (active).
Next, `CCN(CC)c1ccc(C(=O)N/N=C/c2ccccc2OC(F)F)cc1`: “inactive”.
As for `O=C(CSc1nnc(-c2ccc(Br)cc2)o1)Nc1cccc(C(=O)O)c1`, the Potency entry was “inactive”.
On to `O=C(Cc1coc2cc3c(cc12)CCC3)OCC(=O)N1CCCC1=O`, for which the Potency result is “inactive”.
Next, `O=C(c1ccco1)N(CCCN1CCOCC1)c1nc(-c2ccc(Cl)cc2)cs1`: “inactive”.
With `CCOc1cc(C=C(C(=O)OC)C(=O)OC)ccc1OCc1ccc([N+](=O)[O-])cc1`, the Potency is 28.2 µM (active).
For `COc1ccc(C2CC(c3cccc(Cl)c3)=NN2c2ccc(S(N)(=O)=O)cc2)cc1` (configuration not stated) the value was “inactive”; for `CC(C)C[C@H](N)c1cn([C@@H](CCCCN)C(=O)N2CCNCC2)nn1`, “inactive”; for `CCn1ccnc1CN1CCCC(C(=O)c2ccc3cc(OC)ccc3c2)C1` (configuration not stated), “inactive”.
As to `CCc1cc(C)cc(OCCNC(=O)c2cncc(Br)c2)c1`, the Potency result is “inactive”.
For `COc1ccccc1-c1ccc2c(c1)C(C)(Cc1cccc(F)c1)C(=O)N2` (configuration not stated), the Potency entry is “inactive”.
As for `COc1ccc(/C=C2\CN(Cc3ccccc3)C/C(=C\c3ccc(OC)c(O)c3)C2=O)cc1O`, the Potency is 12.6 µM (active).
For `O=C(N/N=C\c1cc(Br)ccc1O)c1ccc(S(=O)(=O)N2CCCCC2)cc1`, the Potency result is “inactive”.
Take `O=C(CNc1cccc(C(F)(F)F)c1)Nc1cccc(S(=O)(=O)N2CCCC2)c1`: the Potency result was “inactive”.
For `O=C(NCCc1csc(-c2cccnc2)n1)c1cccc(Cl)c1` the value was “inactive”; for `Cc1cccn2c(=O)c3cc(C(=O)NCCN4CCOCC4)c(=N)n(Cc4ccc(F)cc4)c3nc12`, “inactive”; for `CC(=O)c1ccc(N2CCc3ccccc3C2)c([N+](=O)[O-])c1`, “inactive”.
